High-throughput results as filed in PubChem.
This is a sample that favours compounds with a hit; in the whole collection about 11% have one here.
NIH3T3 tox – Cytotoxic Profiling in NIH 3T3 Cell Line of Diverse Libraries Using Quantitative High-Throughput Screening. NIH 3T3 viability, CellTiter-Glo ATP luminescence, 48-72 h. Potency, µM (highest dose often 96.7 µM), most hits filed as inhibitors. actives 4.3% (n = 94,000). AID 1345082, 2018; note: nearly all actives have a fitted effect of over 55% in size
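ATP-dependent luminescence (CellTiter-Glo) served as the viability signal for NIH 3T3 cells treated with compound for 48 or 72 hr at 37 °C.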
NPR1 antag – Natriuretic polypeptide receptor (hNpr1) antagonism - Primary qHTS | Atrial natriuretic peptide receptor 1 (Homo sapiens), P16066 | AID 1347048, 2019 | HEK293 hNpr1 GloSensor cGMP, ANP-stimulated luminescence | actives 1.6% (n = 76,000) | Potency, µM (doses to about 46.3 µM), most hits filed as inhibitors; calls by dose curve; note: nearly all actives have a fitted effect of over 60% in size
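HEK293 cells stably expressing human Npr1 and cGMP GloSensor pGS-40F, loaded 2 h with 2% GloSensor reagent, given compound 30 min at room temperature. Luminescence read before and 20 min after 0.1 nM hNppA.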
HEK293 tox – Cytotoxic Profiling in HEK 293 Cell Line of Diverse Libraries Using Quantitative High-Throughput Screening | Potency, µM (titrated, usually from 115 µM), usual class: inhibitors | actives 6.6% (n = 94,000) | HEK 293 viability, ATP luminescence (CellTiter-Glo), 48-72 h | AID 1345083, 2018; note: nearly all actives have a fitted effect of over 60% in size
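HEK 293 cells at 250 cells/well were exposed to compounds by pintool transfer for 48 or 72 hr at 37 degree Celsius, 5% CO2. Viability was read as ATP-coupled luminescence with CellTiter-Glo after 10 min at room temperature.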
FLuc inh – Firefly luciferase inhibition profiling of diverse chemical library using quantitative high-throughput screening | purified P. pyralis luciferase, luminescence, biochemical | Potency, µM (top dose mostly 115 µM), most hits filed as inhibitors | actives 2.5% (n = 76,000) | AID 1347043, 2019; note: nearly all actives have a fitted effect of over 65% in size
Target sequence (P08659 whole entry, looked up): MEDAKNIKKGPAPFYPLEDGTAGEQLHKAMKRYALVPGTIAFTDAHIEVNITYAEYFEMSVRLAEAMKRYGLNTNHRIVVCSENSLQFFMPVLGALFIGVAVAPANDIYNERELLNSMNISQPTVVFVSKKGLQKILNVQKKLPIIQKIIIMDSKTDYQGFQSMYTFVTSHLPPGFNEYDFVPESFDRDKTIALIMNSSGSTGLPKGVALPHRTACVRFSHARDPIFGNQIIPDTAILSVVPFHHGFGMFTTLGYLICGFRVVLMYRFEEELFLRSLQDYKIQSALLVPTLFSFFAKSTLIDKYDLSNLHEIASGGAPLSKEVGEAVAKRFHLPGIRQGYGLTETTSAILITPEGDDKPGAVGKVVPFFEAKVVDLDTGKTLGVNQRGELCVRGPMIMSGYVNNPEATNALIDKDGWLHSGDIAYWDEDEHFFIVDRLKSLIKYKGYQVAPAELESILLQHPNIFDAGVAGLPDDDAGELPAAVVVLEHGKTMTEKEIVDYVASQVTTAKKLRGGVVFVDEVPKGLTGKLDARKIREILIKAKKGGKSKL
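Biochemical qHTS: compound (6-point titration) added to 10uM D-luciferin plus 10uM ATP in Tris acetate pH 7.5 buffer with Mg, Tween-20 and BSA, then purified enzyme at 10nM; light output imaged.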
Hits are given with their value; i = inactive; ? = inconclusive; nt = no result given; ! = not active in a repeat. Unless noted, calls come from the whole dose curve; as a rule, active = well fitted curve in the direction sought with a large enough effect; inconclusive = small, poorly fitted or top-dose-only effect, or another doubt; inactive = no such curve, though single readings can be large; an effect the other way counts as inactive or inconclusive.

SMILES	NIH3T3 tox	NPR1 antag	HEK293 tox	FLuc inh
Cc1ccc(C)c(N2CCN(C(=O)CCc3conc3-c3ccccc3)CC2)c1	?	i	?	i
O=C(NC1CCN(c2cc(-c3ccccc3)[nH]n2)CC1)c1cccc(F)c1	?	i	?	i
COC[C@H]1CCCN1Cc1nc(C2(O)CCN(Cc3ccccc3O)CC2)cs1	?	i	?	i
CCCCNC(=O)c1cccc(CN2C(=O)CC(c3ccccc3C)C(C(=O)OCC)=C2C)c1 (stereo unspecified)	?	i	?	i
Cc1nc(-c2ccc(F)cc2)n(Cc2ccc(F)cc2F)c(=O)c1CCO	?	i	?	i
NC(=O)c1ccc(-c2nc3c([nH]2)CN(c2ncnc4ccsc24)CC3)cc1	i	i	31.6µM	i
CC(C)N1CC[C@H](c2nc3ccc(C(F)(F)F)cc3[nH]2)C1	i	i	?	22.4µM
COC(=O)NCCNC(=O)c1ccc(-c2cccc(OC)c2)cc1	i	nt	?	nt
C=CCNC(=O)[C@@H]1Cc2cn(Cc3cccnc3)c3cccc(c23)[C@H](CC(C)C)N1	?	i	50µM	i
Cc1cc(C)n(Cc2ccc(C(=O)NCC3Cn4cccc4CN3Cc3ccccc3)o2)n1 (stereo unspecified)	?	i	?	i
CC(C)c1ccc(-n2cc(CN3CCN(C(=O)N(C)C)CC3)cn2)cc1	i	i	?	28.2µM
CCNc1cc(N2CCC(CCC(=O)NCCc3ccccn3)CC2)ncn1	i	i	i	i
Cc1nn2c(c1-c1ccccc1Oc1ccccc1)N(C(=O)C1CCC1)CCC2	?	i	89.1µM	i
O=C1Nc2ccccc2OCC12CCN(CC1CCCC1)CC2	i	i	i	i
CC1(CCCCc2ccccc2)COc2ccc(C(=O)NCCc3cnc[nH]3)cc2N1 (stereo unspecified)	?	i	?	i
O=C(CN1C(=O)C(c2ccccc2)=NC12CCCC2)NCc1ccc(F)cc1	?	i	40µM	i
O=C(Cc1ccc(N(Cc2ccccc2)C(=O)c2ccco2)cc1)NCc1ccc(F)cc1	?	i	39.8µM	i
O=C(NCc1ccccc1)c1ccccc1OC1CN(Cc2ccc(O)c(F)c2)C1	?	i	?	i
COc1ncccc1-c1cccc(COc2ccc3c(cnn3CC[S+](C)(=O)[O-])c2)c1	?	35µM	28µM	16µM
Cn1ccc2c(C(=O)NCc3cccnc3)nc(-c3cnn(Cc4ccccc4)c3)cc21	?	i	63.1µM	i
Cn1cc(CN2C[C@@H]3C[C@H](C2)c2ccc(NS(=O)(=O)c4cccc(F)c4)c(=O)n2C3)c2ccccc21	13µM	i	32µM	i
CCn1nc(C)c(-c2cc(C(=O)NCCc3noc(-c4ccccc4)n3)no2)c1C	?	i	50µM	?
O=C(C1CC1)N1CC[C@H](c2nc3ccccc3o2)C1	?	i	i	i
COc1ccc(CN2C(=O)COC[C@@H]2[C@H](O)c2ccc(NC(=O)c3ccc(C(C)(C)C)cc3)cc2)cc1	22.4µM	i	28.2µM	14.1µM
COc1ccc(NC(=O)C[C@@H]2C[C@@H](C(C)C)[C@H](CC#N)C=C2C)cn1	79µM	i	89µM	i
SMILES	NIH3T3 tox	NPR1 antag	HEK293 tox	FLuc inh
COc1ccc(-c2ccc(C(=O)NCc3ccccc3)cc2)nn1	i	nt	i	nt
COc1cccc(N2C(=O)NC(=NC3CCCC3)C23CCN(Cc2ccccc2)C3)c1 (stereo unspecified)	?	nt	89µM	nt
CN1C(=O)C2(CCN(C(=O)CCC3CCCCC3)CC2)c2ccccc21	?	i	44.7µM	i
COc1cccc(N2C(=O)NC(=NC3CCCCC3)C23CCN([S+](=O)([O-])c2cccc(C(F)(F)F)c2)C3)c1 (stereo unspecified)	?	i	?	i
C=CCNC(=O)Cc1ccc(N(Cc2ccc(OC)cc2)C(=O)c2ccco2)cc1	i	i	?	i
Cc1ccc(-c2noc([C@@H]3Cc4nc[nH]c4CN3C(=O)CCC(=O)O)n2)cc1	i	i	i	?
COc1ccc2nc3n(c2c1)[C@@H](CNC(=O)c1ccc(C#N)cc1)COC3	89.1µM	i	i	i
O=C(NCc1cc(F)ccc1F)c1cccnc1N1CC2CC(C1)[C@H]1CCCC(=O)N1C2 (stereo partly specified)	i	i	i	i
CCc1ccc(NC(=O)N2CCCC(c3noc(COc4ccccc4F)n3)C2)cc1 (stereo unspecified)	?	?	?	2.2µM
O=C(NC1CCN(c2cc(-c3ccc(F)cc3)[nH]n2)C1)c1c[nH]c2ccccc12 (stereo unspecified)	32µM	i	40µM	i
COc1ccccc1-c1[nH]nc2ncc(-c3cccnc3OC)nc12	10µM	i	10µM	i
O=C(c1ccccc1C(F)(F)F)N1CCC2(C1)C(=O)Nc1ccccc12 (stereo unspecified)	i	i	i	i
O=[S+]([O-])(NC1CCN(c2nccc(Nc3ccccc3F)n2)CC1)c1cccs1	44.7µM	nt	44.7µM	nt
CC(=O)O[C@H]1[C@@H](CN(C)S(=O)(=O)c2cccs2)[C@H]2O[C@@H]1c1ccccc12	i	nt	?	nt
COc1ccccc1-c1ccc(CN2CCCCC2C(=O)NC2CCCC2)cc1 (stereo unspecified)	?	nt	35.5µM!	nt
Cc1cn2nc(C(=O)NCc3ccc(F)cc3F)cc2c(N(C)Cc2ccccc2)n1	35.5µM	i	?	i
CCCS(=O)(=O)N1CCC(Cc2ncc(C)n2Cc2ccc(F)cc2)CC1	i	i	i	i
O=C(NCc1ccccc1F)c1ccc2c(c1)CN(Cc1ccncc1F)CCO2	?	nt	45µM	nt
CS(=O)(=O)N1CC2(CCN(C3COC3)C2)Cc2ccccc21 (stereo unspecified)	i	nt	i	nt
Cc1ccc(C(=O)NCCn2ccn3nc(-c4ccc(C)c(C)c4)cc3c2=O)cc1	i	i	i	i
COc1ccccc1-c1cccc(CN2CCCC(C(=O)NCc3ccccc3)C2)c1 (stereo unspecified)	?	nt	11µM	nt
Cc1ccc(-n2cccc2CC(=O)N2CCOCC2)cc1	i	i	i	i
COC(=O)c1ccc2nc(CO[C@H]3CN(Cc4ccc5ccccc5n4)C[C@H]3F)[nH]c2c1	?	i	100µM	?
O=[S+]([O-])(Nc1cccnc1)c1ccc2c(c1)OCCN(Cc1ccncc1F)C2	35.5µM	i	i	i
Cc1ccc(-c2cnc([C@@H]3COCCN3C(C)C)[nH]2)cc1	?	i	112µM	i
O=C(NC1CCCC1)C1CCCCN1Cc1ccc(-c2cccs2)cc1 (stereo unspecified)	39.8µM	nt	31.6µM	nt
CC(=O)N1CCC(N2CCN3C(=O)N(Cc4ccccn4)C[C@H]3C2)CC1	i	i	i	i
O=S(=O)(c1ccc(Cl)cc1)c1nnn2c1nc(NCc1ccc(F)cc1)c1ccccc12	32µM	nt	?	nt
